Out of some 69,000 compounds screened, about 8,600 (12%) showed an effect of 50% or more. Shown is part of a subset that was picked to be rich in strong results.
test system: Plasmodium berghei; assay: Screen against P. berghei liver stage (PbLuc), transformed with Luciferase, at 10uM; type: functional, HepG2; details: tested at 10 uM

How did the INHIBITION turn out when `CCOc1ccc(Br)cc1C1CCCN1` (centres undefined) was run?
Its INHIBITION is 16.8%.

`COCCn1ccc2c(C(=O)NC(C)C)cccc21` was tested. Which INHIBITION did it give?
The INHIBITION was 1.8%.

Which INHIBITION does the source give for `Fc1ccc(-c2noc3c2CN(CC2CC2)CC3)cc1F` here?
The INHIBITION was 52.7%.

For `CN(C)c1cc(CNC(=O)NCC2(C)CCCS2)ccn1` (centres undefined), which INHIBITION is on record?
The INHIBITION was -15.5%.

How did the INHIBITION turn out when `CCOCCNC(=O)Nc1cccc(-c2nccn2C)c1` was run?
The INHIBITION was -21.8%.

`COc1ccc(CCNC(=O)CC(NC(N)=O)c2ccccc2)cc1` (centres undefined) was tested. Which INHIBITION did it give?
The INHIBITION was 29.1%.

Which INHIBITION does the source give for `Cc1nc(C)n(CCC(=O)NCC2CCCOC2)n1` (centres undefined) here?
Its INHIBITION is 26.55%.

For `CC(C)(C)c1oc(C(N)=O)cc1CN1CCOC(C(F)(F)F)C1` (centres undefined), which INHIBITION is on record?
The INHIBITION was 22.5%.

`COc1ccc(CSc2nnc(N)n2C2CC2)cc1F` was tested. Which INHIBITION did it give?
The INHIBITION was -16.3%.

Which INHIBITION does the source give for `Cc1ccc(C2CN(CCCS(=O)(=O)C(C)C)CCO2)c(C)c1` (centres undefined) here?
Its INHIBITION is -20.3%.

Which INHIBITION does the source give for `CC(C)N1CCC(c2cnc(-c3cn[nH]c3)cn2)CC1` here?
The INHIBITION was 20.5535%.

Which INHIBITION does the source give for `O=C(NCc1ccon1)N1CCC(n2ccc(C(F)(F)F)n2)CC1` here?
Its INHIBITION is 1.2%.

For `Cc1cnn(CC2CCCN2c2ncnc3c2CCC3)c1` (centres undefined), which INHIBITION is on record?
The INHIBITION was -2.94%.

For `COc1cc(F)ccc1CC(=O)N1CC[C@H]2C(=O)NCCO[C@H]2C1`, which INHIBITION is on record?
The INHIBITION was 52.1%.

For `CCCn1cnc(NC(=O)NCC2CCS(=O)(=O)C2)n1` (centres undefined), which INHIBITION is on record?
The INHIBITION was 42.6%.

Which INHIBITION does the source give for `CNC(=O)c1[nH]nc2c1CN(c1cc(C3CCCNC3)nc(C)n1)CC2` (centres undefined) here?
The INHIBITION was 55.4%.

For `O=C(c1ccco1)N1CCC(n2cc(-c3ccsc3)nn2)CC1`, which INHIBITION is on record?
Its INHIBITION is 31.2%.

How did the INHIBITION turn out when `COc1ccc(C(=O)C2CCCN(CCCn3cccn3)C2)c(OC)c1` (centres undefined) was run?
The INHIBITION was 25.4%.

`CC(C)c1nccn1C1CCCN(C(=O)c2cn3cccnc3n2)C1` (centres undefined) was tested. Which INHIBITION did it give?
Its INHIBITION is 1.78%.

With `FC1(F)CCNCC12CCN(c1cccnc1)C2` (centres undefined) as the compound, how does the INHIBITION read?
The INHIBITION was 33%.

`CSCc1cccc(S(=O)(=O)N2CCCCC2)c1` was tested. Which INHIBITION did it give?
Its INHIBITION is 37.5%.

Which INHIBITION does the source give for `Cc1cc(C(O)CCNC(=O)c2ccc(Cl)s2)c(C)o1` (centres undefined) here?
The INHIBITION was -1.04%.

How did the INHIBITION turn out when `Cc1ccc(-n2nc(C)c3c2NC(=O)CC3c2cnc(N)s2)cc1` (centres undefined) was run?
Its INHIBITION is 62.6%.

`CCOC(=O)c1sc2ccsc2c1CNC(=O)CC` was tested. Which INHIBITION did it give?
The INHIBITION was 57.2%.

How did the INHIBITION turn out when `Cc1ncsc1CCN(C)Cc1ccc(CO)o1` was run?
Its INHIBITION is 57.6%.

With `CCOCC(=O)N1CCC(c2cc3ncccc3c(O)n2)CC1` as the compound, how does the INHIBITION read?
Its INHIBITION is 0.301%.

For `O=C(NC1CC1)c1cc(C2CCCN(Cc3ccccn3)C2)no1` (centres undefined), which INHIBITION is on record?
The INHIBITION was -8.12%.

`Cc1cc(-c2cc(N)c(=O)n(CC(=O)NC3CCCCC3)n2)c(C)o1` was tested. Which INHIBITION did it give?
The INHIBITION was 13.835%.

For `CC(O)CN(C)C(=O)CCNC(=O)OC(C)(C)C` (centres undefined), which INHIBITION is on record?
The INHIBITION was 44.9%.

With `CCn1cc(C(=O)NC2CCN(S(C)(=O)=O)CC2)c2ccccc21` as the compound, how does the INHIBITION read?
Its INHIBITION is 2.37%.

How did the INHIBITION turn out when `O=C(O)CCCC(=O)NCC1(O)CCN(c2ccnc3cccnc23)C1` (centres undefined) was run?
The INHIBITION was 17.25%.

How did the INHIBITION turn out when `CC[C@H](C)[C@H](NC(=O)c1ccc(-n2cnnn2)cc1)C(=O)OC` was run?
The INHIBITION was 61.2%.

`Cc1ccc(-c2nnc(CN3CCCCC3Cn3cncn3)o2)cc1` (centres undefined) was tested. Which INHIBITION did it give?
Its INHIBITION is -29.8%.

Which INHIBITION does the source give for `Cc1ccc(CN2CCCC(c3cncc(C)n3)C2)cn1` (centres undefined) here?
Its INHIBITION is -6.3%.

`O=C(c1ccc(=O)[nH]n1)N1CCNCC1c1ccccc1` (centres undefined) was tested. Which INHIBITION did it give?
The INHIBITION was 8.12%.

`CSc1ccc(Cl)c(C(=O)N2CCCC(CNS(C)(=O)=O)C2)c1` (centres undefined) was tested. Which INHIBITION did it give?
Its INHIBITION is 41.4%.

`O=C(NCC1COCc2c(-c3ccncc3)nnn2C1)[C@H]1CCCO1` (some centres undefined) was tested. Which INHIBITION did it give?
The INHIBITION was -34.6%.

How did the INHIBITION turn out when `CCN(CC)C(=O)CNC(=O)N1CCC(c2ccccc2)C1` (centres undefined) was run?
The INHIBITION was 43.7%.

`Cc1nc(-c2ccc(Cl)s2)sc1C(=O)NC(C)(C)C(N)=O` was tested. Which INHIBITION did it give?
The INHIBITION was -39.95%.

`CC[C@H](C)[C@H](NC(=O)c1cccc(-n2cnnn2)c1)C(=O)OC` was tested. Which INHIBITION did it give?
The INHIBITION was 30.5%.

Which INHIBITION does the source give for `CC(C)(C)c1nc(CC(=O)NCCC(=O)Nc2ccncc2)cs1` here?
Its INHIBITION is 45.4%.

For `CC(c1ccccc1F)N(CC(N)=O)C1CC1` (centres undefined), which INHIBITION is on record?
Its INHIBITION is 72.1%.

Which INHIBITION does the source give for `CC(Cn1cccn1)NC(=O)NCCc1ccsc1` (centres undefined) here?
The INHIBITION was 21.5%.

For `CN(CCC#N)C(=O)CCOc1cccc(F)c1`, which INHIBITION is on record?
Its INHIBITION is -13.4%.

For `Cc1cnn(CC2CCCN2Cc2coc(-c3ccc(F)cc3)n2)c1` (centres undefined), which INHIBITION is on record?
The INHIBITION was 69.7%.

For `Cc1cncc(C2CCN(Cc3ccncc3)CC2)n1`, which INHIBITION is on record?
The INHIBITION was 23.3545%.

With `Cc1cnc(CNC(=O)N(CCCO)C2CCc3ccccc32)s1` (centres undefined) as the compound, how does the INHIBITION read?
Its INHIBITION is 38.5%.

With `O=C1CCC2(CCOC2)CN1Cc1ccc2nsnc2c1` (centres undefined) as the compound, how does the INHIBITION read?
The INHIBITION was 16.8%.

With `CCN1CCC(NC(=O)CN2CC(n3nc(C)cc3C)C2)CC1` as the compound, how does the INHIBITION read?
The INHIBITION was 23.5%.

How did the INHIBITION turn out when `NC(=O)C(NC(=O)c1cc(Cl)c[nH]1)c1ccccc1` (centres undefined) was run?
The INHIBITION was 52.8%.

Which INHIBITION does the source give for `N#Cc1ccc(N2CCCC2Cn2cccn2)nc1` (centres undefined) here?
The INHIBITION was -155%.

With `CN(C)c1ncnc2c1CCN(S(=O)(=O)c1cccc(Cl)c1Cl)C2` as the compound, how does the INHIBITION read?
Its INHIBITION is 42.7%.

With `CN1CCC(NC(=O)CC2CN(Cc3ccccc3)CCO2)CC1` (centres undefined) as the compound, how does the INHIBITION read?
Its INHIBITION is 9.41%.

With `CN(C)c1ncnc2c1CCN(S(=O)(=O)c1cccc3nsnc13)C2` as the compound, how does the INHIBITION read?
Its INHIBITION is 31.6%.

Which INHIBITION does the source give for `Cc1cnn(CC2CCCN2c2ncnc3ccccc23)c1` (centres undefined) here?
The INHIBITION was 75.9%.

`Cc1cnn(C2CN(CCOc3ccc(C#N)cc3)C2)c1` was tested. Which INHIBITION did it give?
Its INHIBITION is -26.1%.

`CCc1nc(CCNC(=O)C2CC2)sc1C` was tested. Which INHIBITION did it give?
Its INHIBITION is 2.69%.

Which INHIBITION does the source give for `Cc1nnc2n1CCN(Cc1ccc3c(c1)OCCO3)C2` here?
Its INHIBITION is 33.8%.

With `COc1cccc2cc(CNC(=O)N3CCOC(C)(C)C3)oc12` as the compound, how does the INHIBITION read?
The INHIBITION was 33.8%.

With `CN1CCc2c(C#N)c(NCCc3ccccc3)n3cnnc3c2C1` as the compound, how does the INHIBITION read?
The INHIBITION was 60.7%.

How did the INHIBITION turn out when `c1ccc2c(N3CCCC3Cn3cccn3)ncnc2c1` (centres undefined) was run?
Its INHIBITION is 76.9%.

With `COc1ccccc1CNC(=O)Cn1nc(-c2ccc(F)cc2)oc1=O` as the compound, how does the INHIBITION read?
The INHIBITION was -16.1%.

With `COCCCNc1cc(C)nn2cnnc12` as the compound, how does the INHIBITION read?
The INHIBITION was 3.35%.

Which INHIBITION does the source give for `CCCc1nc(NCC(=O)N2CCOCC2)c2c(n1)c(C)nn2CC` here?
Its INHIBITION is 45.8%.

Which INHIBITION does the source give for `c1ccc2oc(CN3CCCC(Cn4cncn4)C3)nc2c1` (centres undefined) here?
Its INHIBITION is 16.34%.

For `Cc1nn(C)cc1-c1ccnc(N(C)Cc2cnn(C)c2)n1`, which INHIBITION is on record?
The INHIBITION was 74.5%.

How did the INHIBITION turn out when `CC(C)NC(=O)C1CCN(c2snc3ccccc23)CC1` was run?
The INHIBITION was -15.5%.

With `COCCn1cc(C(=O)Nc2nc3c(s2)CCC3)c2ccccc21` as the compound, how does the INHIBITION read?
The INHIBITION was 45.5%.

With `Cc1cc2nc(SCC(=O)N3CCOCC3)n(C(C)C)c(=O)c2[nH]1` as the compound, how does the INHIBITION read?
Its INHIBITION is 47.4%.

— ChEMBL document CHEMBL4513216, “Probing the Open Global Health Chemical Diversity Library for Multistage-Active Starting Points for Next-Generation Antimalarials” (ACS Infect Dis, 2020)
